Hits are enriched below; roughly 3.5% of the tested compounds scored in any of these assays.
MITF primary: MITF inhibitors, primary screen, biochemical, AlphaScreen, human; actives 0.91% (n = 650,000); AlphaScreen MITF homodimerization, bead proximity signal; inhibition, % at 2.6 µM; AID 1259374, 2018; in the data active means inhibition above about 50%;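 further: 0% = vehicle wells with protein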
GPR151 ag: activators of human GPR151, primary screen, cell-based, PathHunter beta-arrestin, luminescence; activation, % at 11.2 µM; actives 1% (n = 650,000); PathHunter beta-arrestin GPR151 cells; in the data active means activation above about 4.9%;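 further: 0% = median of compound wells and 100% = cells with positive control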
FBW7 activator: FBW7 E3 ligase activators, primary screen, biochemical, AlphaScreen, human; normalized activity (activation), % at 26.1 µM; F-box/WD repeat-containing protein 7 (Homo sapiens), Q969H0; AlphaScreen FBW7–phospho-cyclin E peptide binding, activator screen; AID 1259310, 2017; actives 0.13% (n = 650,000); in the data active means normalized activity above about 1.9%;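 further: purified mutant Fbw7 with reduced substrate affinity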
Target sequence (Q969H0 whole entry, looked up): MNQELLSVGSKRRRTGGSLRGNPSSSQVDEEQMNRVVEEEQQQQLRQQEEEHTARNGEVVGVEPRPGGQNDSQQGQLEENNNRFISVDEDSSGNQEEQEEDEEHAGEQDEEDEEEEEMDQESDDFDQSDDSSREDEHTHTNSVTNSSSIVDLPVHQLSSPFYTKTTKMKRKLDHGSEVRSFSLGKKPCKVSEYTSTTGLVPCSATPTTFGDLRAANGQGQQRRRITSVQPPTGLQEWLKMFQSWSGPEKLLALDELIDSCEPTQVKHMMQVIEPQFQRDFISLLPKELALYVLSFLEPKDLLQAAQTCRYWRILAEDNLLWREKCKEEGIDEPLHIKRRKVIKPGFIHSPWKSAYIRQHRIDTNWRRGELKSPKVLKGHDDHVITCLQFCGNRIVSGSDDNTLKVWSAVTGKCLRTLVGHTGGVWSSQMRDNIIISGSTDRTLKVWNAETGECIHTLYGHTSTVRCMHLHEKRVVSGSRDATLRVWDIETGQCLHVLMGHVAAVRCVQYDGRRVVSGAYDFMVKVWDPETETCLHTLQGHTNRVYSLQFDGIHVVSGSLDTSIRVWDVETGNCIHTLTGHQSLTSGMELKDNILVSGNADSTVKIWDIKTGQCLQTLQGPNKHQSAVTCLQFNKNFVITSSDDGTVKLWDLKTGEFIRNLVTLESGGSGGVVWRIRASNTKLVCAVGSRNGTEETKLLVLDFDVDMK
TEAD-YAP inh: TEAD-YAP interaction inhibition, primary screen, TEAD-YAP interaction inhibitor project, luminescence, HEK-TIYL cells; TEAD-Gal4/YAP UAS-luciferase luminescence; inhibition, % at 9.12 µM; actives 1.4% (n = 640,000); AID 1259422, 2018; in the data active means inhibition above about 32%;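 further: 0% = median of test compound wells and 100% = reference inhibitor wells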
GPR151 conf act: GPR151 activators, triplicate retest, confirmation, cell-based, PathHunter beta-arrestin, luminescence; AID 1508609, 2020; GPR151 PathHunter beta-arrestin cells, 90 min; % of EA-reagent control over plate median; activation, % at 11.2 µM; 6,700 tested, under 10 active; shares compounds with GPR151 ag;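 active means mean percent activation across replicates above the confirmation screen cutoff of 4.91%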
GPR119 counter: GPR119 activators in beta-arrestin cells, counter-screen for GPR151 activator project, cell-based, PathHunter beta-arrestin, luminescence, triplicate; shares compounds with GPR151 ag; 90 min; 0 = compound-well median, 100 = enzyme-acceptor control; activation, % at 11.2 µM; actives 0.3% (n = 6,700);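 active means mean percent activation in the counterscreen above 29.09%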;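 further: counterscreen on off-target GPR119 to flag nonselective hits from the GPR151 activator screen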
* marks the source's active call; other numbers are inactive results.

`COc1cccc(CCNC(=O)c2cc(COc3ccc4ncccc4c3)on2)c1` gave MITF primary -5, GPR151 ag 5.9*, FBW7 activator 0, TEAD-YAP inh 32, GPR151 conf act -1 and GPR119 counter -17.
CC(C(=O)Nc1nc2ccccc2s1)N1C(=O)c2ccccc2C1=O (stereo unspecified) was read as MITF primary 2, GPR151 ag 9.7*, FBW7 activator 0, TEAD-YAP inh -7, GPR151 conf act 1 and GPR119 counter -14.
`CCOC(=O)C1=C(C)OC(N)=C(C#N)C1c1ccc(F)c(Br)c1` (stereo unspecified) gave MITF primary 27, GPR151 ag 9.6*, FBW7 activator 1, TEAD-YAP inh 3, GPR151 conf act 0 and GPR119 counter 9.
Screening CCn1nc(C)c(CN2CCC3(CC2)CC3C(=O)NCc2ccccc2)c1C (stereo unspecified) returned MITF primary -3, GPR151 ag 5.4*, FBW7 activator 0, TEAD-YAP inh 8, GPR151 conf act 0 and GPR119 counter 0.
Screening COc1cccc(OC)c1NC(=O)CC(Cc1ccc(Cl)cc1)C(=O)O (stereo unspecified) returned MITF primary 10, GPR151 ag 5.0*, FBW7 activator 0, TEAD-YAP inh -6, GPR151 conf act 0 and GPR119 counter -5.
For CCn1c(SCC(=O)c2ccccc2)nc2c(c1=O)SC(C)C2 (stereo unspecified) the results were MITF primary 7, GPR151 ag 5.3*, FBW7 activator 0, TEAD-YAP inh 10, GPR151 conf act 0 and GPR119 counter 5.
For CC(=NC1CC(C)(C)NC(C)(C)C1)c1c(C)[nH]n(-c2ccc([N+](=O)[O-])cc2)c1=O the results were MITF primary 0, GPR151 ag 6.3*, FBW7 activator 0, TEAD-YAP inh 9, GPR151 conf act -1 and GPR119 counter -7.
Screening COc1ccc(NC(=O)N2CCCC2)cc1OC returned MITF primary 10, GPR151 ag 1, FBW7 activator 0 and TEAD-YAP inh 5.
Screening CCCC(=O)Nc1nc2ccccc2s1 returned MITF primary 13, GPR151 ag -2, FBW7 activator 0 and TEAD-YAP inh -39.
Screening Clc1ccc(C2Oc3ccccc3C3CC(c4ccccc4)=NN32)c(Cl)c1 (stereo unspecified) returned MITF primary 7, GPR151 ag -1, FBW7 activator 0 and TEAD-YAP inh -25.
CCN(CC)C(=O)C1CCCN(c2nc(NCCc3ccc(OC)cc3)c3ncn(C4CCCCC4)c3n2)C1 (stereo unspecified) was read as MITF primary 12, GPR151 ag 10*, FBW7 activator 0, TEAD-YAP inh -6, GPR151 conf act 0 and GPR119 counter -2.
Screening CCCCOC(=O)c1ccc(Nc2nc(C)c([N+](=O)[O-])c(Nc3ccc(C(=O)OCCCC)cc3)n2)cc1 returned MITF primary -4, GPR151 ag 2, FBW7 activator 0 and TEAD-YAP inh 0.
`CCc1ccccc1N1CC(C(=O)Nc2ccc(I)cc2)CC1=O` (stereo unspecified) gave MITF primary 1, GPR151 ag 0, FBW7 activator 0 and TEAD-YAP inh 2.
COc1ccccc1Nc1nc(-c2cccc(NC(C)=O)c2)cs1 was read as MITF primary -2, GPR151 ag 2, FBW7 activator 0 and TEAD-YAP inh -67.
Screening Cc1sc2ncnc(NCCc3ccccc3)c2c1C returned MITF primary 8, GPR151 ag 5.4*, FBW7 activator 0, TEAD-YAP inh 9, GPR151 conf act 1 and GPR119 counter 19.
Oc1ccc(Cl)cc1/C=N\Nc1nncc(-c2ccccc2)n1 was read as MITF primary -5, GPR151 ag 7.4*, FBW7 activator 0, TEAD-YAP inh -5, GPR151 conf act 0 and GPR119 counter -8.
`O=C(Nc1ccncc1)c1cccs1` gave MITF primary 7, GPR151 ag -1, FBW7 activator 0 and TEAD-YAP inh -3.
Screening CN1C(=O)/C(=C2\SC(=S)N(c3ccc(C(=O)O)cc3)C2=O)c2ccccc21 returned MITF primary 21, GPR151 ag 5.6*, FBW7 activator 0, TEAD-YAP inh 7, GPR151 conf act 1 and GPR119 counter 16.
Screening COc1ccc(CCC(=O)NNC(=O)COc2ccc(-c3ccccc3)cc2)cc1 returned MITF primary -13, GPR151 ag 3, FBW7 activator 0 and TEAD-YAP inh 3.
`CC1CC(C)CN(CCCNC(=O)c2cccc3c2SCCC3=O)C1` (stereo unspecified) gave MITF primary 12, GPR151 ag 0, FBW7 activator 0 and TEAD-YAP inh 4.
CC1CCN(S(=O)(=O)c2cccc(C(=O)OCC(=O)c3ccccc3)c2)CC1 was read as MITF primary 10, GPR151 ag 0, FBW7 activator 0 and TEAD-YAP inh 1.
`O=C(CNC1CCCCCC1)Nc1ccccc1N1CCCCC1` gave MITF primary 41, GPR151 ag 3, FBW7 activator 0 and TEAD-YAP inh -5.
CCOc1ccc(NC(=O)C2=CCN(S(=O)(=O)c3ccccc3)CC2)cc1 was read as MITF primary -4, GPR151 ag 5.4*, FBW7 activator 0, TEAD-YAP inh -4, GPR151 conf act 0 and GPR119 counter 2.
Screening COc1cc2sc(=NC(=O)C3COc4ccccc4O3)n(C)c2cc1OC (stereo unspecified) returned MITF primary 8, GPR151 ag 6.6*, FBW7 activator 0, TEAD-YAP inh 6, GPR151 conf act -1 and GPR119 counter 4.
Screening Cc1cc(C)n2nc(NCc3ccccc3Cl)nc2n1 returned MITF primary 15, GPR151 ag 5.1*, FBW7 activator 0, TEAD-YAP inh -20, GPR151 conf act 1 and GPR119 counter 5.
CCCOC(=O)c1ccc(OCC(O)CN(CCO)CCO)cc1 (stereo unspecified) was read as MITF primary -1, GPR151 ag 5.1*, FBW7 activator 0, TEAD-YAP inh -7, GPR151 conf act -1 and GPR119 counter 1.
Screening Cc1cccc(C)c1OCCCCNC(C)(C)C returned MITF primary -1, GPR151 ag 1, FBW7 activator 0 and TEAD-YAP inh 6.
`CCC(C)(C)C1CCc2c(sc(NC(=O)c3ccccc3OC)c2C(N)=O)C1` (stereo unspecified) gave MITF primary -3, GPR151 ag 8.1*, FBW7 activator 0, TEAD-YAP inh -3, GPR151 conf act 0 and GPR119 counter 5.

Screening data as filed in PubChem.
